The values below come from PubChem BioAssay (NCATS).

Molecules are shown by their SMILES. Results filed as inconclusive are left out. Where a call stands in place of a potency, no number is given. Values without a mark were called inactive. Activity calls are given as the source filed them. Calls follow the shape of the dose curve; as a rule, active = well fitted curve in the direction sought with a large enough effect; inconclusive = small, poorly fitted or top-dose-only effect, or another doubt; inactive = no such curve, though single readings can be large; an effect the other way counts as inactive or inconclusive.

The target of experiment [1] is Calcium and integrin-binding protein 1 (Homo sapiens) (UniProt Q99828). As to the kind of experiment: Primary qHTS for Identification of Calcium Integrin Binding Protein 1 (CIB1) Competitor (AID 1508620). Also: potency is read from the fitted curve at half-maximal effect. In outline:
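Fluorescence polarization competition: GST-tagged CIB1 (1 uM final) preincubated with compound 15 min at room temperature, then FITC-labelled alphaIIb peptide (100 nM final) added. After 15 min at room temperature, polarization read at Ex 480/Em 540.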
(qHTS replaces the single test concentration by a dilution series.)

The target is the same in experiment [2]. The experiment in a line: Confirmatory qHTS for Identification of Calcium Integrin Binding Protein 1 (CIB1) Competitor (AID 1508617). Also: nearly all actives have a fitted effect of over 65% in size. Also: potency is read from the fitted curve at half-maximal effect. The essentials: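 Binding competition between test compounds and fluorescent alphaIIb peptide for 1 uM CIB1-GST is monitored by FP at 480/540 nm. Final compound range is up to 114 uM; unlabeled peptide serves as reference competitor.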

The nature of experiment [3]: qHTS for Inhibitors of Ubiquitin-specific Protease USP2a Using CHOP2 as the Reporter: Cytotox Assay (AID 652170). Also: nearly all actives have a fitted effect of over 70% in size. Also: potency is read from the fitted curve at half-maximal effect. The essentials: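 HCT116 human colon cancer cells, 600 per well in DMEM with 10% FBS, exposed to compounds for 72 hr at 37 deg C. ATP measured by CellTiter-Glo luminescence, normalized to DMSO cells and no-cell background.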
Experiment [4] has as its target Ubiquitin carboxyl-terminal hydrolase 2 (Homo sapiens) (UniProt O75604). As to the kind of experiment: qHTS for Inhibitors of Ubiquitin-specific Protease USP2a Using CHOP2 as the Reporter: K484 Substrate (AID 652173).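 Also: cleavage of internally quenched K48 di-ubiquitin substrate measured as rising fluorescence over time; nearly all actives have a fitted effect of over 70% in size.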 Also: potency is read from the fitted curve at half-maximal effect. The essentials: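 USP2 (dispensed at 5 nM) was pinned with compounds, then DiUb K48 internally quenched fluorescent substrate (dispensed at 100 nM) was added. The buffer was 20 mM Tris pH 8, 2 mM beta-mercaptoethanol and 0.05% CHAPS. Cleavage was read kinetically as rising fluorescence, Ex 525/Em 598.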

Experiment [5] can be described thus: qHTS for Inhibitors of Ubiquitin-specific Protease USP2a Using CHOP2 as the Reporter: K633 Counterscreen (AID 652168). Also: series mostly up to about 57 µM. The essentials:
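Cell-free interference counterscreen without USP2a: compounds pinned into enzyme-free buffer (20 mM Tris pH 8, 2 mM beta-mercaptoethanol, 0.05% Chaps), then DiUb K48-4IQF substrate added (100 nM stock); fluorescence read kinetically, Ex 525/Em 598.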

The target of experiment [6] is Rap guanine nucleotide exchange factor 3 (Homo sapiens) (UniProt O95398). The experiment in a line: Confirmatory qHTS for agonist of cAMP-regulated guanine nucleotide exchange factor 3 (EPAC1) (AID 1645881).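 Also: EPAC1 catalysed release of BODIPY-GDP from Rap1B seen as fluorescence loss; nearly all actives have a fitted effect of over 75% in size.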
Sequence of Rap guanine nucleotide exchange factor 3 (Homo sapiens) (O95398 whole entry, looked up): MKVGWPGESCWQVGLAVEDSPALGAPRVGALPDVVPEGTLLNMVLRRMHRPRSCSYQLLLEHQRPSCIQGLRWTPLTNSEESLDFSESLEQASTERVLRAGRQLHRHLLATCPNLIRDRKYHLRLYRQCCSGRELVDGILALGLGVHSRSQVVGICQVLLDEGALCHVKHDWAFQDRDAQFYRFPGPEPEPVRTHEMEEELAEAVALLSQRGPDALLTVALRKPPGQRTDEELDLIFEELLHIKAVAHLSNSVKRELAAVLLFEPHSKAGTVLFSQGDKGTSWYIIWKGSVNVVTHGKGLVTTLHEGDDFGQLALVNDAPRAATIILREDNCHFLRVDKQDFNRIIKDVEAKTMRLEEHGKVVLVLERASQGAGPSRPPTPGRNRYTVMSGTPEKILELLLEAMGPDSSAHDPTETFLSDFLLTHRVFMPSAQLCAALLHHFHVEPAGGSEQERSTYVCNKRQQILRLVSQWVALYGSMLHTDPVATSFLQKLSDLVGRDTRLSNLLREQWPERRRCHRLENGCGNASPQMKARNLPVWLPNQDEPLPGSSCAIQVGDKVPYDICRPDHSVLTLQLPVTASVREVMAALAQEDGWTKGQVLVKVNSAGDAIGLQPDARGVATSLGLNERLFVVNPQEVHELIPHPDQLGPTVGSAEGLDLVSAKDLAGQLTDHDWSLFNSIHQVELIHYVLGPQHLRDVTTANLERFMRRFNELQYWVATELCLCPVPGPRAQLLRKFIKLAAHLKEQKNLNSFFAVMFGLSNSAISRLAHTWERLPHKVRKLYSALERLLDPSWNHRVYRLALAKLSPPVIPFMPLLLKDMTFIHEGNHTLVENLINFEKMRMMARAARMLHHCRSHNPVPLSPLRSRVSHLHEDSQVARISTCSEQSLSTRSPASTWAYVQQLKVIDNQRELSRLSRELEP
Experiment [7] addresses Rap guanine nucleotide exchange factor 4 (Homo sapiens) (UniProt Q8WZA2). As to the kind of experiment: Confirmatory qHTS for agonist of cAMP-regulated guanine nucleotide exchange factor 4 (EPAC2) (AID 1645884).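 Also: nucleotide exchange releases bodipy-GDP from Rap1 and this lowers its fluorescence; nearly all actives have a fitted effect of over 65% in size.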
Experiment [8] concerns the target Rap guanine nucleotide exchange factor 3 (Homo sapiens) (UniProt O95398). As to the kind of experiment: Counterscreen qHTS for antagonist of cAMP-regulated guanine nucleotide exchange factor 3 (EPAC1) (AID 1645888).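 Also: fluorescence loss as bound BODIPY-GDP is released from Rap1B.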 The essentials:
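Rap1B–BODIPY-GDP (250 nM) with 50 uM GDP; compounds pin-transferred to 9.74 nM–152 uM final (activator) or from 7.32 nM upwards (inhibitor). Fluorescence Ex/Em 480/540 nm read at 5 and 30 min, then after adding cAMP or buffer, at room temperature.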

Sequence of Calcium and integrin-binding protein 1 (Homo sapiens) (Q99828 whole entry, looked up): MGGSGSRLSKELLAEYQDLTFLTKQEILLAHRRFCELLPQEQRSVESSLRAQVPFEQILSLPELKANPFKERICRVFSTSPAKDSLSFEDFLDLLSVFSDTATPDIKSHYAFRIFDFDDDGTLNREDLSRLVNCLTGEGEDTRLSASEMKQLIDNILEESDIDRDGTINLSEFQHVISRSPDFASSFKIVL
Sequence of Ubiquitin carboxyl-terminal hydrolase 2 (Homo sapiens) (O75604 whole entry, looked up): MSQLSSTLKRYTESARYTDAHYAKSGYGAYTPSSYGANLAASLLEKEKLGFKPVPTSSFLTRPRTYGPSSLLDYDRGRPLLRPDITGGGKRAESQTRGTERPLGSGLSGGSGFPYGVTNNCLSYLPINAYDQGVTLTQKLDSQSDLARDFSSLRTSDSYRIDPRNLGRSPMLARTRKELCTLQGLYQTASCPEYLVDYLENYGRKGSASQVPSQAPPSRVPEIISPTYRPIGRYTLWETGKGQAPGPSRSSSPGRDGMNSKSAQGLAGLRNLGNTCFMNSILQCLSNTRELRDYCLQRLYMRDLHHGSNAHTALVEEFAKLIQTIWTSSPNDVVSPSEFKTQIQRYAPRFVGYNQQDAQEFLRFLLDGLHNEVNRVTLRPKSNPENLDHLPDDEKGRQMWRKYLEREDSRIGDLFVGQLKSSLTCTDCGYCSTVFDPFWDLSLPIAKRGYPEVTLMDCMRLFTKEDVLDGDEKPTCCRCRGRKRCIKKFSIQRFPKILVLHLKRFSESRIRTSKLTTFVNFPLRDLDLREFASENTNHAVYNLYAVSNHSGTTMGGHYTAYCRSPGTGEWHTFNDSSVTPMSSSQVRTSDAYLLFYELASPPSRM
Sequence of Rap guanine nucleotide exchange factor 4 (Homo sapiens) (Q8WZA2 whole entry, looked up): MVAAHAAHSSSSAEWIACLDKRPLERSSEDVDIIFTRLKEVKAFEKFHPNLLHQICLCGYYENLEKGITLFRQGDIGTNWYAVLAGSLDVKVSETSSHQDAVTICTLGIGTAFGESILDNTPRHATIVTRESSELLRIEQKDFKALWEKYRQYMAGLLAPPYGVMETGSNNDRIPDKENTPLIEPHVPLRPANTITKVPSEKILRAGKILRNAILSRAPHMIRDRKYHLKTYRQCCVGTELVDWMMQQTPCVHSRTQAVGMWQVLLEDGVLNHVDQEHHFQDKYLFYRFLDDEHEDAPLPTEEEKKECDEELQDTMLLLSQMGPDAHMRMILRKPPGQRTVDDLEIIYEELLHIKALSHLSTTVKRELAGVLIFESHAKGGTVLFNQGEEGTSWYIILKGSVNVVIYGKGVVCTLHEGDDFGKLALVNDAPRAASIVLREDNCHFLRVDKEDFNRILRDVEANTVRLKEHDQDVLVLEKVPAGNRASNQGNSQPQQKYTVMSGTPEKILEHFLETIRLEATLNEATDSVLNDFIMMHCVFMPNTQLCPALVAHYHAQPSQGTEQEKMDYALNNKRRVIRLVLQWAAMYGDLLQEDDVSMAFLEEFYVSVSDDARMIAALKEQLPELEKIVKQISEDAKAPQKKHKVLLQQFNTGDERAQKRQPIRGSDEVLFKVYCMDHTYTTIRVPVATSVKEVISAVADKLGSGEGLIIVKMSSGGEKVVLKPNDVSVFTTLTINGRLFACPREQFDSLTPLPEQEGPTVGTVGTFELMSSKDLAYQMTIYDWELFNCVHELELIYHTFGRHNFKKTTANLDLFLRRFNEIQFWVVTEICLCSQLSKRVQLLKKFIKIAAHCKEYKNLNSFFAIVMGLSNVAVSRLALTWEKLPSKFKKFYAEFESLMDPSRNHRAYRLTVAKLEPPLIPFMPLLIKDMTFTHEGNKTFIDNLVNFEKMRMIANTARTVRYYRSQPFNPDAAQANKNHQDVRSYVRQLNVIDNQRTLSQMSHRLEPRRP

For `COc1cc(O)c(C(CC(=O)N2CCCC(C(=O)N3CCCCC3)C2)c2ccc3c(c2)OCO3)c(OC)c1` (centres undefined), in experiment [1], the Potency result is “inactive”.

As for `FC(F)(F)c1cccc(N2CCN(C(=S)Nc3ccncc3)CC2)c1`, the Potency result in experiment [1] is “inactive”.

Take `O=C(O)c1ccc(O)c2ncc(-c3n[nH]nc3-c3ccccc3)cc12`: the Potency entry in experiment [2] and in experiment [1] was “inactive” in each case.

For `c1ccc(-n2ccc(-c3nnc4n3CCCCC4)c2)cc1`, the Potency in experiment [2] was 50.1 µM (active); in experiment [1] it was 79.4 µM (active).

For the compound `O=c1c2ccccc2nc2sc(Nc3cccc(Br)c3)nn12`, the Potency result in experiment [1] was “inactive”.

Turning to `Cc1ccc(S(=O)(=O)Nc2cc(Cl)cc(C(=O)Nc3nc(-c4ccccc4)cs3)c2)cc1`, the Potency entry in experiment [1] was “inactive”.

Take `O=C1N/C(=C\c2ccco2)C(=O)N1Cc1ccc(F)cc1`: in experiment [1], the Potency entry was “inactive”.

Turning to `FC(F)(F)c1cccc(CSc2nc3ncc(Br)cc3[nH]2)c1`, in experiment [1], the Potency entry was “inactive”.

Regarding `O=C(CSc1nnc(-c2cccc(S(=O)(=O)N3CCCC3)c2)n1-c1ccccc1)Nc1ccc(Cl)cc1`, in experiment [1], the Potency entry was “inactive”.

With `O=C1CCCC2=C1C(c1[nH]ncc1Cl)NC(=NCc1cccs1)N2` (centres undefined), the Potency entry in experiment [1] was “inactive”.

Consider `NS(=O)(=O)c1ccc(Nc2nc(-c3ccccc3)cs2)cc1`, for which the Potency result in experiment [3] was “inactive”. The results for the Potency in experiment [4] and in experiment [2] were 21.7 µM (active) and 50.1 µM (active), respectively.

Regarding `O=C(O)c1ccccc1SC1=NS(=O)(=O)c2ccccc21`, the Potency entry in experiment [2] and in experiment [1] was “inactive” each time.

Consider `Cc1ccc(NC(=O)c2cnn3c(C)cc(C)nc23)cc1`, for which the Potency entry in experiment [1] is “inactive”.

As to `Cc1ccc2nc3sc(C(=O)NCc4ccco4)cc3cc2c1`, the Potency entry in experiment [2] and in experiment [1] was “inactive” in each case.

For `CC1(C)OB(c2ccc(O)c3ncc(N4CCNCC4)cc23)OC1(C)C`, the Potency in experiment [2] was 31.6 µM (active); in experiment [1] it was 50.1 µM (active).

Turning to `N#Cc1nc(Nc2cc(F)cc(F)c2)c2ncn(CCCN3CCCC3)c2n1`, in experiment [1], the Potency result was “inactive”.

In the case of `O=S(=O)(Nc1nccs1)c1ccc(Nc2nc(-c3ccccc3)cs2)cc1`, the call in experiment [5] was inactive. Also, the Potency result in experiment [3] and in experiment [4] was “inactive” throughout. The Potency in experiment [2] and in experiment [1] was 50.1 µM (active) in each case.

For `O=C(/C=C/c1ccc([N+](=O)[O-])o1)Nc1cccc([S+](=O)([O-])Nc2ccccc2F)c1`, the Potency entry in experiment [1] is “inactive”.

In the case of `O=C1CCCC2=C1C1(CCCOC1)N=C(Nc1nc3ccccc3o1)N2` (centres undefined), in experiment [2], the Potency entry is “inactive”.

As for `Cc1ccc(CNc2ncnc3ccc(-c4ccc([C@@H](C)O)o4)cc23)o1`, the Potency result in experiment [2] and in experiment [1] was “inactive” in each case.

Regarding `CN(C(=O)c1cccs1)c1cccnc1`, the Potency in experiment [2] was 31.6 µM (active); in experiment [1] it was 50.1 µM (active).

For the compound `FC(F)(F)c1ccccc1-c1nc(NCc2ccc(-c3ccccc3)cc2)c2ccccc2n1`, in experiment [1], the Potency entry is “inactive”.

In the case of `O=C(Nc1nc(-c2ccccc2)cs1)c1ccncc1NS(=O)(=O)c1cccc2cccnc12`, in experiment [5], the result was inactive. Further, the Potency entry in experiment [3] was “inactive”. In addition, the Potency in experiment [4] is 7.69 µM (active); in experiment [2], 35.5 µM (active).

For `CCOc1ccc(NC(=O)NCC2CCCN2c2ccc(OC)cc2)cc1` (centres undefined), the Potency entry in experiment [1] is “inactive”.

On to `CC(=O)NC(c1cccs1)c1cc(Br)c2cccnc2c1O` (centres undefined), for which the Potency result in experiment [2] and in experiment [1] was “inactive” in each case. In addition, the compound was called inactive in experiment [6] and in experiment [8]. Moreover, the activation in experiment [7] is 0% [at 17.1 µM].

Take `Cc1ccc(S(=O)(=O)Nc2cc3c(cc2C(=O)Nc2nc(-c4ccccc4)cs2)OCO3)cc1`: the outcome in experiment [5] was inactive. Moreover, the figures for the Potency in experiment [3] and in experiment [4] were 16.6 µM (active) and 1.37 µM (active), respectively. Also, the Potency result in experiment [2] was “inactive”.
